We go through six molecules from PubChem BioAssay (NCATS).

Each structure is given as a SMILES string. Results filed as inconclusive are left out. Activity calls are given as the source filed them. Unless noted, calls follow the shape of the dose curve; as a rule, active = well fitted curve in the direction sought with a large enough effect; inconclusive = small, poorly fitted or top-dose-only effect, or another doubt; inactive = no such curve, though single readings can be large; an effect the other way counts as inactive or inconclusive. Bounds are passed on as bounds.

The target of assay [1] is Lysosomal acid glucosylceramidase (Homo sapiens) (UniProt P04062). Put plainly: Glucocerebrosidase-p2 (AID 348; in the data active = potency below about 10 µM; also: potency is read from the fitted curve at half-maximal effect). Conditions: purified GBA, blue fluorogenic substrate, 40 min. The gist of the method: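 Normal human glucocerebrosidase (0.2 nM) with blue fluorogenic substrate (80 uM final) in citrate/phosphate pH 5.9 with 10mM sodium taurocholate, 0.01% tween-20; 40 min RT, NaOH/glycine stop; fluorescence Ex 365/Em 440; AC50 from a titration from 0.6 nM upwards.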

Assay [2] in a line: AP1 Signaling Pathway (AID 357; active = well fitted curve in either direction with a large enough effect, not every such curve was filed as active;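 also: ME-180 reporter cells stimulated with EGF at its EC50 level; % is scaled to controls: 0 for no effect and ±100 for the full control effect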). Conditions: ME-180 AP-1-bla reporter, EGF-induced, beta-lactamase ratio, 5 h; at 7.69 µM (top of the series) unless noted. Summed up:
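Beta-lactamase reporter under AP-1 response element, ME-180 background. Stimulus: EC50 EGF. Compound exposure 5 h, 37 °C. Detection: CCF4, 2.5 h RT, 460/530 nm. Values: AC50 from titration.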

Assay [3] deals with Cytochrome P450 1A2 (Homo sapiens) (UniProt P05177). Briefly: p450-cyp1a2 (AID 410; calls by dose curve; also: potency is read from the fitted curve at half-maximal effect). The gist of the method:
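20nM CYP1A2, 100uM Luciferin-ME (=Km), 100mM KPO4; cpd 10 min RT; +NADPH regen, 60 min RT; stop/detect 20 min; luminescence. Normalized to furafylline 57 uM = full inhibition.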

Assay [4] can be described thus: NFAT Signaling Pathway (AID 444; active = well fitted curve in either direction with a large enough effect, not every such curve was filed as active;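 also: carbachol stimulus at about its EC50 of 1 µM final; % is scaled to controls: 0 for no effect and ±100 for the full control effect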). Conditions: Jurkat NFAT-bla M1, carbachol, beta-lactamase ratio, 5 h; at 7.69 µM (top of the series) unless noted. Summed up:
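Read-out: CCF4 FRET ratio (460 nm/530 nm) after 1 h RT dye loading, used for %activity and AC50 from titration series. Cells: Jurkat NFAT-β-lactamase/M1 line, treated with compound plus 1 uM carbachol for 5 h, 37 °C.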

Assay [5] in a line: Stat Signaling Pathway (AID 446; active = well fitted curve in either direction with a large enough effect, not every such curve was filed as active;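 also: ME-180 cervical cancer cells given 40 pM IL-6 alongside compound; SIE-controlled beta-lactamase reporter measured as 460/530 nm FRET emission ratio; % is scaled to controls: 0 for no effect and ±100 for the full control effect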). Conditions: ME-180 (cervical carcinoma) SIE beta-lactamase reporter, IL-6 stimulated, 5 h; at 7.69 µM (top of the series) unless noted. The gist of the method: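 Emission at 460 and 530 nm (excitation 405 nm) reports SIE-controlled beta-lactamase in ME-180 cells. Cells received compound with 40 pM IL-6 for 5 hrs at 37 C; data scaled between 300 pM IL-6 and 125 nM JAK-inhibitor controls.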

The target in assay [6] is Glucocorticoid receptor (Homo sapiens) (UniProt P04150). Briefly: GR-GFP Redistribution (AID 450;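 active = compounds whose dose series gives a full or clear partial fitted curve of increased nuclear translocation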; also: potency is read from the fitted curve at half-maximal effect). Conditions: U2OS GR-GFP nuclear translocation, laser cytometry, 2 h.
Assay [7] shares this target. Briefly: GR-EFC Redistribution (AID 451; calls by dose curve; also: potency is read from the fitted curve at half-maximal effect). Conditions: CHO-K1 GR-EFC translocation, beta-gal luminescence, 2 h. Summed up: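 Translocation of GR-ED fusion to nuclear EA restores b-gal, read by luminescence after 1 h room-temperature detection. Engineered CHO-K1 biosensor cells, 1,000/well, exposed 2 h at 37 C to titrations up to 46 uM final.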
The target of assay [8] is Mitogen-activated protein kinase 10 (Mus musculus) (UniProt Q61831). Briefly: JNK3 AlphaScreen Assay (AID 530; active = well fitted curve in either direction with a large enough effect, not every such curve was filed as active;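 also: kinase came from lysate of stimulated human HepG2 cells; signal reports phosphorylation of biotinylated GST-cJun 1-79 at Ser73 with 10 µM ATP; % is scaled to controls: 0 for no effect and ±100 for the full control effect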). The gist of the method:
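Kinase buffer: 20 mM Tris-HCl pH 7.6, 10 mM MgCl2, 1 mM DTT, 0.1 mM Na3VO4, 0.01% Tween-20; ATP 10 uM. Substrate biotin-GST-cJun(1-79), enzyme from activated HepG2 lysates. Detection by Ser73 phospho-antibody AlphaScreen.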
In general terms: Bead proximity is the source of the signal in Alpha formats.

Assay [9] has as its target Cytochrome P450 3A4 (Homo sapiens) (UniProt P08684). Briefly: qHTS Assay for Inhibitors and Substrates of Cytochrome P450 3A4 (AID 884). Also: potency is read from the fitted curve at half-maximal effect; nearly all actives have a fitted effect of over 50% in size. The gist of the method:
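Luminescent readout of luciferin produced by CYP3A4 (20 nM) dealkylation of Luciferin-PPXE, 25 uM (its KM). NADPH-driven reaction ran 60 min at RT after 10 min compound preincubation; data scaled to 57 uM ketoconazole as 100% inhibition.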
In general terms: Quantitative high-throughput screening tests each substance at several concentrations.

The target is the same in assay [10]. Briefly: qHTS Assay for Activators of Cytochrome P450 3A4 (AID 885). Also: nearly all actives have a fitted effect of over 65% in size. The gist of the method: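 Activators are scored by enhanced luminescence from CYP3A4 conversion of luciferin-PPXE (25uM, equal to KM) to luciferin, after 60 min at RT with an NADPH-regenerating system.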
The target in assay [11] is Cytochrome P450 2C19 (Homo sapiens) (UniProt P33261). Briefly: qHTS Assay for Inhibitors and Substrates of Cytochrome P450 2C19 (AID 899). Also: nearly all actives have a fitted effect of over 60% in size. Also: potency is read from the fitted curve at half-maximal effect. The gist of the method:
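Luminescence readout of luciferin formed from 10uM Luciferin-H EGE (KM level) by 5 nM CYP2C19 in 50mM KPO4. 60 min NADPH-driven reaction at 37C after 10 min compound preincubation; data scaled to 57uM ketoconazole inhibition.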

Assay [12] in a line: Confirmation and Secondary Assay for Modulators of Hemoglobin Beta Chain Splicing at IVS2 654 locus (AID 910).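 Also: HeLa cells stably carrying EGFP split by mutant beta-globin IVS2-654 intron; per-well total GFP intensity by laser scanning cytometry after 2-day treatment; % of control where 0% means no effect.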 Summed up: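 Readout: per-well total peak green fluorescence (488 nm ex, 500–520 nm em) from objects 5–250 µm, reflecting correct splicing of an EGFP-654 reporter. Compounds were applied for 2 days at 37 °C to overnight-plated HeLa EGFP-654 cells; controls were DMSO and 500 nM IVS2-654 PNA.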

The nature of assay [13]: Confirmation and Secondary Assay for Modulators of Hemoglobin Beta Chain Splicing at IVS2 705 locus (AID 930).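 Also: HeLa cells stably expressing the EGFP-705 splicing reporter; GFP fluorescence per well restored by corrected splicing of the IVS2-705 intron in EGFP; % of control where 0% means no effect.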 Summed up:
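Per-well GFP, captured at 1 x 8 µm resolution with 488 nm excitation, served as the read-out for HeLa EGFP-705 cells incubated 2 days with test compound versus DMSO.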

The nature of assay [14]: qHTS Assay for Lipid Storage Modulators (AID 1519; calls by dose curve). Conditions: Drosophila S3 cells, BODIPY lipid droplet/cell ratio, laser cytometry, cells loaded with oleic acid; for activity change, negative = inhibition: at 57.5 µM (top of the series). The gist of the method:
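Cells seeded at 5,000 per well were treated with compounds over a concentration series and loaded with oleic acid (400 uM, as added). Lipid droplet fluorescence (488 nm excitation, 500-530 nm channel) was read by laser-scanning cytometry and normalized to 20 uM Triacsin C.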

Assay [15] has as its target Ubiquitin carboxyl-terminal hydrolase 1 (Homo sapiens) (UniProt O94782). Briefly: Inhibitors of USP1/UAF1: Pilot qHTS (AID 504865). Also: nearly all actives have a fitted effect of over 35% in size. Also: potency is read from the fitted curve at half-maximal effect. Summed up: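 Deubiquitinase activity followed as kinetic rhodamine fluorescence release from 150 nM Ub-Rho. 1 nM USP1/UAF1 with compound, after 15 min room-temperature preincubation, in HEPES pH 7.8 buffer containing TCEP, EDTA, BSA and Tween-20.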

The nature of assay [16]: Primary qHTS for small molecule stabilizers of the endoplasmic reticulum resident proteome: Secreted ER Calcium Modulated Protein (SERCaMP) assay (AID 1508630). Also: % is scaled to controls: 0 for no effect and ±100 for the full control effect. The gist of the method: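 The SH-SY5Y reporter protocol was run at 3 concentrations up to 38.3 uM (primary) or 11 concentrations (follow-up): 16 h compound, 100 nM thapsigargin for 4 h, then extracellular luciferase luminescence.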

Assay [17] deals with 3',5'-cyclic-AMP phosphodiesterase 4B (Homo sapiens) (UniProt Q07343). Put plainly: qHTS Assay for Inhibitors of PDE-IV (AID 607; active = well fitted activation curve with a large enough effect in the main read-out, with a control signal flat, not every such curve was filed as active; also: % of control where 0% means no effect). The gist of the method:
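The readout is membrane depolarisation from a cAMP-sensing CNG channel, detected with a potential dye at ex 535/em 590. Cells were HEK293-derived (endogenous PDE-IV) at 1000 cells/well, titrated up to 22.9 uM final.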

The mark [18] stands for this setting: measured here: cell count channel max response.
The mark [19] stands for this setting: measured here: lipid channel max response.

Chain of 3',5'-cyclic-AMP phosphodiesterase 4B (Homo sapiens) (Q07343 whole entry, looked up): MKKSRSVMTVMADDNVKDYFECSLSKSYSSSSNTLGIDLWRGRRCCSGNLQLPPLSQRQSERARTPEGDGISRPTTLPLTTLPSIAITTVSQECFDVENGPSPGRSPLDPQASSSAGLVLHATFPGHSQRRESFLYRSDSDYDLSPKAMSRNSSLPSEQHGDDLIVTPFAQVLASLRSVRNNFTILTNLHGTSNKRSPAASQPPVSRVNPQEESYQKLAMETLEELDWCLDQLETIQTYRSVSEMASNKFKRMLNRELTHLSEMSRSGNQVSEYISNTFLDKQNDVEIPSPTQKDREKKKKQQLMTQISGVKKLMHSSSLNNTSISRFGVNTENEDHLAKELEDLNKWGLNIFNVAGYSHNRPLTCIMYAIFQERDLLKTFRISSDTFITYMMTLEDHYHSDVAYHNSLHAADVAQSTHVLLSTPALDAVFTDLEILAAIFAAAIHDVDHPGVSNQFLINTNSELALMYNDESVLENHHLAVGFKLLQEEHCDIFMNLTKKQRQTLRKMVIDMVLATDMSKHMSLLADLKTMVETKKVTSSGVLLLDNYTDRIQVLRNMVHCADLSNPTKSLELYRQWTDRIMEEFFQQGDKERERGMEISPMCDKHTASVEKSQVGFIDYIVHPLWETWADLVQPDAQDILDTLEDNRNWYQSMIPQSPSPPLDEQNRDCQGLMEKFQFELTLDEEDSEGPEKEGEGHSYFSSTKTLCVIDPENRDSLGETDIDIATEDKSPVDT
Chain of Cytochrome P450 1A2 (Homo sapiens) (P05177 whole entry, looked up): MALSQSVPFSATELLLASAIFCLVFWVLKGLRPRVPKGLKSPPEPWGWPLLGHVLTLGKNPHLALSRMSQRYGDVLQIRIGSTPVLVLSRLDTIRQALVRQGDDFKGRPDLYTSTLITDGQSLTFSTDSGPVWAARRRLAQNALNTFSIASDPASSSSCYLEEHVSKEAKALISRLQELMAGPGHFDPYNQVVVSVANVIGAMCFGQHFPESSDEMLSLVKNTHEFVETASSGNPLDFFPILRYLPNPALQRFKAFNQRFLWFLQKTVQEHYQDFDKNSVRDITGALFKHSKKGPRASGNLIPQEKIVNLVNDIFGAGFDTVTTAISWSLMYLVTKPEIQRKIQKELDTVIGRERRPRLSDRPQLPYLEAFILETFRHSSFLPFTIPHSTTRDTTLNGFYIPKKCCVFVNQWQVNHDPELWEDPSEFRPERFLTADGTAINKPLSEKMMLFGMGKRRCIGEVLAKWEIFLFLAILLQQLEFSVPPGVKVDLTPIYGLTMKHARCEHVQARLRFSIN
Chain of Glucocorticoid receptor (Homo sapiens) (P04150 whole entry, looked up, the tested form may be a part): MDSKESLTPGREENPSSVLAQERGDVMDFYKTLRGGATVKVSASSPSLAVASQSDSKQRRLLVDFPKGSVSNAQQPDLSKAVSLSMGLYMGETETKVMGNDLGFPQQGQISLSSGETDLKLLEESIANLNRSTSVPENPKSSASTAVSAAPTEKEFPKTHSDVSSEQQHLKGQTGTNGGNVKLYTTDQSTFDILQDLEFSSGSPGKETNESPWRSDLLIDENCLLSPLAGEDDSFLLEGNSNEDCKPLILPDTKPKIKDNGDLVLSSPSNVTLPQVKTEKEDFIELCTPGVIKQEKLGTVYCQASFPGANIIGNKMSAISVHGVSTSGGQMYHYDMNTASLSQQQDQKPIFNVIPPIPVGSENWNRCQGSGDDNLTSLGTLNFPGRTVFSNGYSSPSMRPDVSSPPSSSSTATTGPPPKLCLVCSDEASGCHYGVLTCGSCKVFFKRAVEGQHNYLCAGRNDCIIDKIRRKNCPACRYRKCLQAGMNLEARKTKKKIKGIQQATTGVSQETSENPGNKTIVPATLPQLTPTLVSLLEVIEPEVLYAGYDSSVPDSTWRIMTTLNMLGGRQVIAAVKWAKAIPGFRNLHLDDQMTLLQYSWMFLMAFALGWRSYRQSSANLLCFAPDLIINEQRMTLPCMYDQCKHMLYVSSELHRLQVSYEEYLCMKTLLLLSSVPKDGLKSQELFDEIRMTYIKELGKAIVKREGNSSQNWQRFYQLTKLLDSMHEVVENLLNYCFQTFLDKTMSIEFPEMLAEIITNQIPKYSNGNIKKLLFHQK
Chain of Cytochrome P450 2C19 (Homo sapiens) (P33261 whole entry, looked up): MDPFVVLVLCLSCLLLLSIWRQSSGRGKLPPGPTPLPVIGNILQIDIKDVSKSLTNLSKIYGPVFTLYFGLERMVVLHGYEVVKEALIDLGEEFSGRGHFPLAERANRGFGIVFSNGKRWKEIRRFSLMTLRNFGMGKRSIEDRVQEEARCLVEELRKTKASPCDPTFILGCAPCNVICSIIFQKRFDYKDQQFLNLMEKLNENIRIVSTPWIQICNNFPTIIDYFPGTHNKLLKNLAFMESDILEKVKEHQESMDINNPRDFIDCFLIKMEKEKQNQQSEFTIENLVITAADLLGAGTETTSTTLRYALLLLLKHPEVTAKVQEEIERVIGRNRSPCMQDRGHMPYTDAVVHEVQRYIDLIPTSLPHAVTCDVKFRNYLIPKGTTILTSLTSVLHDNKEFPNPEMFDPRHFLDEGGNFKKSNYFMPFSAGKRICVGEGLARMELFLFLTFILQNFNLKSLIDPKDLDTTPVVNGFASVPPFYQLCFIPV
Chain of Cytochrome P450 3A4 (Homo sapiens) (P08684 whole entry, looked up): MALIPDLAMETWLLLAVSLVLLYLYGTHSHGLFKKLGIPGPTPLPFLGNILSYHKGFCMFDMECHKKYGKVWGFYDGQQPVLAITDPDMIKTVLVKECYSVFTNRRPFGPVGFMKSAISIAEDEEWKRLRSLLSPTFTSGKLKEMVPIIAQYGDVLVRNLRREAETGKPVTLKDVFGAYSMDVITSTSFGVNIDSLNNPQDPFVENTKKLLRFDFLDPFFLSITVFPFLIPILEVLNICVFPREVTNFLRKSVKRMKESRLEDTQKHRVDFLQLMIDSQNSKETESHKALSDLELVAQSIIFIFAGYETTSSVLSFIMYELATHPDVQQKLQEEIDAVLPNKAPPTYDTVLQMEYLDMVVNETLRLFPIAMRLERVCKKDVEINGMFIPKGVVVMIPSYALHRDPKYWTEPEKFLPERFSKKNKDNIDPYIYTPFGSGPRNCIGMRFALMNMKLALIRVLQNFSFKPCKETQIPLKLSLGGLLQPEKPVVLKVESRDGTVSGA
Chain of Ubiquitin carboxyl-terminal hydrolase 1 (Homo sapiens) (O94782 whole entry, looked up): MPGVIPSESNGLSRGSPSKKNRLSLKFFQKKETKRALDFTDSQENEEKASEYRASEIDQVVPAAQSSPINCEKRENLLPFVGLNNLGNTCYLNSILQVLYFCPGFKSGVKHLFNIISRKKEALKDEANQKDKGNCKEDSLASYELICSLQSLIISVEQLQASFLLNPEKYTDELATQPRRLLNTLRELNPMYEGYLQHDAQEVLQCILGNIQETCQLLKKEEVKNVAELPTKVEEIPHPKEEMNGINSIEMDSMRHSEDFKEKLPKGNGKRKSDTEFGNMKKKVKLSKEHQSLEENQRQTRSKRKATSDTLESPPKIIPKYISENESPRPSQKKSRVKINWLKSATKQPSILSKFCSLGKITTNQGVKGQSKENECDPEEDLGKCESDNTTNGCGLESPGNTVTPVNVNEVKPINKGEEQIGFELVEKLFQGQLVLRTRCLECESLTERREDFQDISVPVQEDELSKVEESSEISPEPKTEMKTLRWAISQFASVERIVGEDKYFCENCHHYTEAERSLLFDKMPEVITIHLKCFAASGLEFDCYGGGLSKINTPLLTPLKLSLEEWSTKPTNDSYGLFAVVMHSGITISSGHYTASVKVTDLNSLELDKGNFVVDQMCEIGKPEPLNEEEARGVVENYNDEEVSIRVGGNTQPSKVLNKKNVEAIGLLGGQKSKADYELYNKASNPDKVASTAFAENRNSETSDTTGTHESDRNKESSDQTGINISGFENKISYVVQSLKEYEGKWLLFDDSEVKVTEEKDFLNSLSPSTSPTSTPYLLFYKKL
Chain of Lysosomal acid glucosylceramidase (Homo sapiens) (P04062 whole entry, looked up): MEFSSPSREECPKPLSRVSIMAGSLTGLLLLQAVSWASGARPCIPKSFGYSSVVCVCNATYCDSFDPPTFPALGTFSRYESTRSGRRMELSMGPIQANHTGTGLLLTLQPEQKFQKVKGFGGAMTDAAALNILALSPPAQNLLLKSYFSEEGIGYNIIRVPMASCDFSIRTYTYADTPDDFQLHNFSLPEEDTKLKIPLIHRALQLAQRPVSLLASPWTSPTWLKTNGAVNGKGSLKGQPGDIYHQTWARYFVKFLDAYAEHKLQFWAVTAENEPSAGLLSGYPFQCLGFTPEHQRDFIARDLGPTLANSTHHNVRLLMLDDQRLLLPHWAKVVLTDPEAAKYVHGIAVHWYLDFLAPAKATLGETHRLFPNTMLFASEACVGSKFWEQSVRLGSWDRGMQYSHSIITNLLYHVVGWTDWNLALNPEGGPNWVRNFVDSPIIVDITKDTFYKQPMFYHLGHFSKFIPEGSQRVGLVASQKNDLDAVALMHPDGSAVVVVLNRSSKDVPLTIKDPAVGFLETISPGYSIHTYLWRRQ

In the case of `COc1ccccc1CNc1ccnc(-c2ccoc2)n1`, the Potency is > 11.4 µM (inactive) in [1]; 1.58 µM (active) in assay [3]; > 46 µM (inactive) in [6]; > 46 µM (inactive) in assay [7]; 2.51 µM (active) in [9]; 7.94 µM (active) in assay [11]. Also, the Potency in [15] was 50.1 µM (active). Moreover, the activity change, negative = inhibition is -2.58% (inactive) in [2], -21% (inactive) in assay [4] and 8.47% (inactive) in assay [14]. Further, in [5], the activity, negative = inhibition is -4.66% (inactive). Further, the result in assay [8], in assay [12] and in assay [13] was inactive. The Potency result in assay [10] and in [16] was “inactive” throughout. Further, the max response in assay [14] (setting [18]) is -15.1%; in assay [14] (setting [19]), 2.83%.

On to `O=c1c(-c2ccc(F)cc2)nc2cnc(N3CCOCC3)nc2n1C[C@H]1CCCO1`, for which the Potency in assay [1] was > 11.4 µM (inactive); in [3], 1.58 µM (active); in [6], > 9.22 µM (inactive); in assay [7], > 46 µM (inactive). Moreover, the activity change, negative = inhibition in [2] was 9.7% (inactive); in assay [4], 1.18% (inactive); in assay [14], -21.9% (inactive). The activity, negative = inhibition in [5] is 29.2% (inactive). The call in assay [8] was inactive. The Potency entry in assay [17], in assay [11] and in assay [16] was “inactive” in each case. Moreover, the max response is 16.8% in assay [14] (setting [18]) and -2.6% in assay [14] (setting [19]).

For the molecule `Clc1ccccc1-c1nccc(-n2ccnc2)n1`, the Potency in assay [1] was > 11.4 µM (inactive); in [3] it was 0.158 µM (active); in assay [6] it was > 46 µM (inactive); in assay [7], > 46 µM (inactive); in [11] it was 2.51 µM (active). The figures for the activity change, negative = inhibition in [2], in [4] and in assay [14] were -12.3% (inactive), -0.584% (inactive) and 8.95% (inactive), respectively. In addition, the activity, negative = inhibition in assay [5] is 0.405% (inactive). The outcome in assay [8], in assay [12] and in assay [13] was inactive. For the same molecule, the Potency result in assay [17], in assay [10] and in assay [16] was “inactive” each time. Also, the max response in assay [14] (setting [18]) was 4.29%; in assay [14] (setting [19]), 13%.

Turning to `N#Cc1cccc(-c2cc(NCc3cccs3)ncn2)c1`, the Potency is > 11.4 µM (inactive) in assay [1], 0.794 µM (active) in assay [3], > 46 µM (inactive) in assay [6] and > 46 µM (inactive) in [7]. Besides, the values for the activity change, negative = inhibition in [2], in [4] and in assay [14] were -6.14% (inactive), 12.6% (inactive) and 3.14% (inactive), respectively. In [5], the activity, negative = inhibition is -3.35% (inactive). For the same molecule, the molecule was called inactive in assay [8], in assay [12] and in assay [13]. Also, the Potency entry in assay [17], in [10], in assay [15] and in [16] was “inactive” throughout. For the same molecule, the max response in assay [14] (setting [18]) is -10.3%; in [14] (setting [19]) it was -10.9%.

In the case of `Cc1nc2cnc(Nc3ccccc3)nc2n(C)c1=O`, the Potency in assay [1] is > 11.4 µM (inactive); in assay [3] it was 1.26 µM (active); in assay [6], > 9.22 µM (inactive); in assay [7] it was > 46 µM (inactive). The values for the activity change, negative = inhibition in assay [2], in [4] and in assay [14] were -16.6% (inactive), -8.95% (inactive) and -9.81% (inactive), respectively. Besides, the activity, negative = inhibition in assay [5] is -15.2% (inactive). Also, the molecule was classed as inactive in [8]. The Potency entry in [17], in assay [10] and in assay [16] was “inactive” throughout. Further, the max response is 9.14% in assay [14] (setting [18]) and 2.52% in assay [14] (setting [19]).

Consider `N#Cc1ccccc1-c1ccc2ncnc(N3CCNCC3)c2c1`, for which the Potency was > 11.4 µM (inactive) in assay [1], 3.98 µM (active) in assay [3], > 46 µM (inactive) in assay [6] and > 46 µM (inactive) in assay [7]. For the same molecule, the activity change, negative = inhibition in [2] is 6.5% (inactive); in assay [4], 17.9% (inactive); in assay [14], 7.44% (inactive). Also, the activity, negative = inhibition in assay [5] was 2.26% (inactive). The molecule was classed as inactive in assay [8], in [12] and in assay [13]. The Potency result in [17], in assay [10], in assay [15] and in assay [16] was “inactive” in each case. The results for the max response in [14] (setting [18]) and in [14] (setting [19]) were 18.9% and 26.9%, respectively.
